Laboratory results reported in PubChem BioAssay (Tox21).
Where “and” joins values, the source holds several entries; their conditions need not be identical. Identical values can stand only once. Unmarked numbers belong to inactive results. Inconclusive results are not listed. Where a call stands in place of a potency, no number is given. Calls of active or inactive are those of the source. Calls come from the whole dose curve; as a rule, active = well fitted curve in the direction sought with a large enough effect in the repeat runs; inconclusive = weak or mixed curves; inactive = no such curve, though single readings can be large; an effect the other way counts as inactive or inconclusive.

Legend:
[1] = qHTS RealTime-Glo MT Cell Viability Assay in HEK293 cells - 16 hour (AID 1224872); note: nearly all actives have a fitted effect of over 50% in size; note: potency is the fitted concentration of half-maximal effect; for activity change, negative = cytotoxicity: top concentration of the series differs between compounds
In short: (§1)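 Homogeneous bioluminescent viability format in HEK293 cells (600 cells/well). Following 5 h at 37 C/5% CO2, 23 nL compound was pintooled; the signal was measured repeatedly during 40 h incubation.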

[2] = qHTS RealTime-Glo MT Cell Viability Assay in HepG2 cells - 8 hour (AID 1224873); note: nearly all actives have a fitted effect of over 55% in size
In short: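 HepG2 cells (600/well) mixed with RealTime-Glo MT reagent, settled 5 h at 37 C/5% CO2 before compound addition. Nonlytic NanoLuc luminescence from viable-cell prosubstrate reduction read repeatedly during 40 h treatment at 37 C.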

[3] = qHTS RealTime-Glo MT Cell Viability Assay in HEK293 cells - 40 hour (AID 1224874); conditions: RealTime-Glo luminescence; max response: hits give low values; note: nearly all actives have a fitted effect of over 50% in size; note: potency is the fitted concentration of half-maximal effect
In short: (§2)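 Luminescence readout at each listed time point; HEK293, 600 cells/well, RealTime-Glo MT reagent added with cells; compounds pinned (23 nL in DMSO) after 5 h at 37 C; continuous culture at 37 C.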

[4] = A CellTox Green Cytotoxicity Assay to monitor cytotoxicity in HepG2 cells - 16 hour (AID 1224876); note: nearly all actives have a fitted effect of over 45% in size; note: potency is the fitted concentration of half-maximal effect
In short: (§3)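 HepG2, 600 cells/well premixed w/ CellTox Green; 5 h settle, 37 C/5% CO2; pintool cpd add (DMSO); 37 C, 40 h; fluorescence read at 0, 8, 16, 24, 32, 40 h.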

[5] = qHTS RealTime-Glo MT Cell Viability Assay in HepG2 cells - 32 hour (AID 1224877); note: nearly all actives have a fitted effect of over 55% in size; note: potency is the fitted concentration of half-maximal effect
In short: (§4)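 Cell number in HepG2 cultures estimated from NanoLuc luminescence generated by metabolic reduction of a prosubstrate by living cells. The homogeneous, nonlytic format allowed repeated reads at 0, 8, 16, 24, 32 and 40 h of compound exposure.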

[6] = A CellTox Green Cytotoxicity Assay to monitor cytotoxicity in HepG2 cells - 24 hour (AID 1224878); note: nearly all actives have a fitted effect of over 45% in size; note: potency is the fitted concentration of half-maximal effect
In short: as §3

[7] = A CellTox Green Cytotoxicity Assay to monitor cytotoxicity in HepG2 cells - 40 hour (AID 1224879); note: nearly all actives have a fitted effect of over 40% in size; note: potency is the fitted concentration of half-maximal effect
In short: as §3

[8] = qHTS RealTime-Glo MT Cell Viability Assay in HEK293 cells - 0 hour (AID 1224880); note: top concentration of the series differs between compounds; nearly all actives have a fitted effect of over 45% in size
In short: as §2

[9] = A CellTox Green Cytotoxicity Assay to monitor cytotoxicity in HepG2 cells - 0 hour (AID 1224882); note: nearly all actives have a fitted effect of over 35% in size
In short: as §3

[10] = A CellTox Green Cytotoxicity Assay to monitor cytotoxicity in HepG2 cells - 32 hour (AID 1224883); note: nearly all actives have a fitted effect of over 50% in size; note: potency is the fitted concentration of half-maximal effect
In short: as §3

[11] = A CellTox Green Cytotoxicity Assay to monitor cytotoxicity in HEK293 cells - 8 hour (AID 1224884); note: nearly all actives have a fitted effect of over 35% in size
In short: (§5)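 Read-out: fluorescence of a cell-impermeant cyanine dye staining DNA of dead cells, proportional to cytotoxicity. HEK293, 600 cells/well with reagent, compound (23 nL DMSO) added after 5 h; reads at 0, 8, 16, 24, 32, 40 h.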

[12] = qHTS RealTime-Glo MT Cell Viability Assay in HepG2 cells - 16 hour (AID 1224885); note: nearly all actives have a fitted effect of over 50% in size; note: potency is the fitted concentration of half-maximal effect
In short: as §4

[13] = qHTS RealTime-Glo MT Cell Viability Assay in HEK293 cells - 24 hour (AID 1224886); note: nearly all actives have a fitted effect of over 50% in size; note: potency is the fitted concentration of half-maximal effect; for activity change, negative = cytotoxicity: top concentration of the series differs between compounds
In short: as §1

[14] = A CellTox Green Cytotoxicity Assay to monitor cytotoxicity in HEK293 cells - 16 hour (AID 1224888); note: nearly all actives have a fitted effect of over 35% in size
In short: as §5

[15] = qHTS RealTime-Glo MT Cell Viability Assay in HepG2 cells - 0 hour (AID 1224889); note: nearly all actives have a fitted effect of over 50% in size
In short: as §4

[16] = A CellTox Green Cytotoxicity Assay to monitor cytotoxicity in HepG2 cells - 8 hour (AID 1224890); note: nearly all actives have a fitted effect of over 45% in size
In short: as §3

[17] = A CellTox Green Cytotoxicity Assay to monitor cytotoxicity in HEK293 cells - 40 hour (AID 1224871); note: nearly all actives have a fitted effect of over 45% in size; note: potency is the fitted concentration of half-maximal effect
In short: as §5

[18] = A CellTox Green Cytotoxicity Assay to monitor cytotoxicity in HEK293 cells - 32 hour (AID 1224881); note: nearly all actives have a fitted effect of over 40% in size; note: potency is the fitted concentration of half-maximal effect
In short: as §5

[19] = A CellTox Green Cytotoxicity Assay to monitor cytotoxicity in HEK293 cells - 24 hour (AID 1224875)
In short: as §5

[20] = qHTS RealTime-Glo MT Cell Viability Assay in HEK293 cells - 8 hour (AID 1224887); note: nearly all actives have a fitted effect of over 50% in size; note: potency is the fitted concentration of half-maximal effect; for activity change, negative = cytotoxicity: top concentration of the series differs between compounds
In short: as §2

CC(Cc1ccccc1)NCc1ccccc1Cl (stereo not given)
Potency [1]: inactive
Potency [2]: inactive
max response [3]: -14.1%
Potency [4]: inactive
Potency [5]: inactive
Potency [6]: inactive
Potency [7]: inactive
outcome [8]: inactive
Potency [9]: inactive
Potency [10]: inactive
Potency [11]: inactive
Potency [12]: inactive
Potency [13]: inactive
Potency [14]: inactive
outcome [15]: inactive
Potency [16]: inactive

O=C1c2ccccc2C(=O)N1SC(Cl)(Cl)Cl
Potency [17]: 10.8 µM (active) and 11 µM (active)
Potency [1]: 3.42 µM (active) and 3.89 µM (active)
Potency [3]: 6.82 µM (active) and 9.77 µM (active)
Potency [4]: 43 µM (active) and 54.9 µM (active)
Potency [5]: 34.2 µM (active) and 13.8 µM (active)
Potency [6]: 34.2 µM (active) and 21.9 µM (active)
Potency [7]: 21.6 µM (active) and 12.3 µM (active)
outcome [8]: inactive
Potency [18]: 21.6 µM (active) and 8.71 µM (active)
Potency [9]: inactive
Potency [10]: 24.2 µM (active) and 12.3 µM (active)
Potency [11]: inactive
Potency [12]: 19.5 µM (active)
Potency [13]: 5.42 µM (active) and 6.16 µM (active)
Potency [14]: inactive
Potency [16]: inactive

Nc1c(Br)cc(Br)c2c1C(=O)c1ccccc1C2=O
cytotoxicity increase [17]: -1.3% [at 15.8 µM]
viability change, negative = cytotoxic [2]: -13.9% [at 15.8 µM]
activity change [19]: -4.1% [at 15.8 µM, hits give high values]
cytotoxicity increase [4]: -4.68% [at 15.8 µM]
activity change, negative = cytotoxic [5]: 5.09% [at 15.8 µM]
cytotoxicity [6]: -5.93% [at 15.8 µM]
cytotoxicity increase [7]: -11% [at 15.8 µM]
activity change, negative = cytotoxicity [8]: -4.62% [at 15.8 µM]
cytotoxicity increase [18]: -1.22% [at 15.8 µM]
cytotoxicity [9]: -4.24% [at 15.8 µM]
cytotoxicity increase [10]: -5.33% [at 15.8 µM]
cytotoxicity increase [11]: -10.2% [at 15.8 µM]
activity change, negative = cytotoxic [12]: -7.09% [at 15.8 µM]
activity change [14]: -11% [at 15.8 µM, hits give high values]
cytotoxicity increase [16]: -5.92% [at 15.8 µM]

C=CCc1ccccc1O
Potency [17]: inactive
Potency [2]: inactive
max response [3]: 7.74%
Potency [19]: inactive
Potency [4]: inactive
Potency [5]: inactive
Potency [6]: inactive
Potency [7]: inactive
outcome [8]: inactive
Potency [18]: inactive
Potency [9]: inactive
Potency [10]: inactive
Potency [11]: inactive
Potency [12]: inactive
Potency [13]: inactive
Potency [20]: inactive
Potency [14]: inactive

CCC(=O)O[C@@H]1C=C2CCC3C(CCC4(C)C3CC[C@@H]4OC(=O)CC)C2CC1 (stereo not given in full)
Potency [1]: inactive
Potency [2]: inactive
max response [3]: -21.1%
Potency [19]: inactive
Potency [4]: inactive
Potency [5]: inactive
Potency [6]: inactive
Potency [7]: inactive
outcome [8]: inactive
Potency [9]: inactive
Potency [10]: inactive
Potency [11]: inactive
Potency [12]: inactive
Potency [14]: inactive

CCCCCCCCCCCCN(C)C
Potency [17]: inactive
Potency [1]: inactive
max response [3]: -4.6%
Potency [19]: inactive
Potency [4]: inactive
Potency [5]: inactive
Potency [6]: inactive
outcome [8]: inactive
Potency [18]: inactive
Potency [9]: inactive
Potency [10]: inactive
Potency [11]: inactive
Potency [12]: inactive
Potency [13]: inactive
Potency [20]: inactive
Potency [14]: inactive
outcome [15]: inactive
Potency [16]: inactive

CCCCCBr
Potency [17]: inactive
Potency [19]: inactive
Potency [4]: inactive
Potency [5]: inactive
Potency [6]: inactive
Potency [7]: inactive
outcome [8]: inactive
Potency [18]: inactive
Potency [9]: inactive
Potency [11]: inactive
Potency [12]: inactive
Potency [14]: inactive
outcome [15]: inactive
Potency [16]: inactive

CN(C)C(=O)Nc1cccc(OC(=O)NC(C)(C)C)c1
Potency [17]: inactive
Potency [1]: inactive
max response [3]: -14.3%
Potency [19]: inactive
Potency [4]: inactive
Potency [5]: inactive
Potency [6]: inactive
Potency [7]: inactive
outcome [8]: inactive
Potency [18]: inactive
Potency [9]: inactive
Potency [12]: inactive
Potency [14]: inactive
Potency [16]: inactive

O=C(CCl)CCl
Potency [17]: 21.9 µM (active)
Potency [3]: 18 µM (active) and 21.9 µM (active)
Potency [19]: inactive
Potency [4]: inactive
Potency [5]: inactive
Potency [6]: 22.7 µM (active)
Potency [7]: 25.5 µM (active)
outcome [8]: inactive
Potency [9]: inactive
Potency [10]: 22.7 µM (active)
Potency [11]: inactive
Potency [12]: inactive
Potency [13]: 18 µM (active) and 19.5 µM (active)
Potency [20]: inactive
Potency [14]: inactive
outcome [15]: inactive

O=C(O)C(F)(F)C(F)(F)C(F)(F)C(F)(F)C(F)(F)C(F)(F)C(F)(F)C(F)(F)F
Potency [17]: inactive
Potency [1]: inactive
Potency [19]: inactive
Potency [4]: inactive
Potency [6]: inactive
Potency [7]: inactive
outcome [8]: inactive
Potency [18]: inactive
Potency [9]: inactive
Potency [11]: inactive
Potency [20]: inactive
Potency [14]: inactive
Potency [16]: inactive

CC(C)(C)N(NC(=O)c1ccc(Cl)cc1)C(=O)c1ccccc1
Potency [17]: inactive
Potency [2]: inactive
Potency [19]: inactive
Potency [4]: inactive
Potency [5]: inactive
Potency [6]: inactive
Potency [7]: inactive
outcome [8]: inactive
Potency [18]: inactive
Potency [9]: inactive
Potency [10]: inactive
Potency [11]: inactive
Potency [12]: inactive
Potency [14]: inactive
outcome [15]: inactive
Potency [16]: inactive

Cc1nc2ccccc2c(=O)n1-c1ccccc1Cl
Potency [17]: inactive
Potency [3]: 21.4 µM (active)
Potency [19]: inactive
Potency [4]: inactive
Potency [5]: inactive
Potency [6]: inactive
Potency [7]: inactive
outcome [8]: inactive
Potency [18]: inactive
Potency [9]: inactive
Potency [10]: inactive
Potency [11]: inactive
Potency [13]: 21.4 µM (active)
Potency [20]: 24 µM (active)
Potency [14]: inactive
Potency [16]: inactive
